Source: PubChem BioAssay (Tox21)
Results filed as inconclusive are left out. Unmarked numbers belong to inactive results. Calls follow the shape of the dose curve; as a rule, active = well fitted cell-killing curve with a large enough effect in the repeat runs (not every such curve was filed as active); inconclusive = weak or mixed curves, or effect the other way; inactive = no such curve, though single readings can be large or run the other way.

Assay: qHTS assay to identify small molecule antagonists of the estrogen related receptor signaling pathway with the pleiotropic PPARgamma coactivator (PGC) from Tox21 10K library - cell viability counter screen (AID 1224840); also: nearly all actives have a fitted effect of over 40% in size
Settings: PGC/ERR reporter cells viability, CellTiter-Fluor, 17.5 h; series mostly up to 92.4 µM; viability change, negative = cytotoxic: at the top concentration
Source text: National Center for Advancing Translational Sciences [NCATS]
NIH Chemical Genomics Center [NCGC]
U.S. Environmental Protection Agency [EPA]
National Institutes of Environmental Health Sciences [NIEHS]
National Toxicology Program [NTP]
U.S. Food and Drug Administration [FDA]
Estrogen related receptors (ERRs), the first orphan nuclear receptors discovered, play an important role in the control of cellular energy metabolism. ERRs are required for high-energy production in response to the environmental challenges. The pleiotropic PPARgamma coactivator (PGC) is a major partner of ERR and a key regulator in energy homeostasis. Together they have been implicated in the etiology of metabolic disorders such as Type 2 diabetes and metabolic syndrome. ERR-alpha was also identified as an adverse marker for breast cancer progression; ERR-alpha-positive tumors have a poor prognosis. To screen and to identify environmental compounds that perturb the ERR and PGC/ERR signaling pathways could provide valuable information for potential therapeutic or preventive measures in the treatment of metabolic disease. To differentiate true PGC/ERR antagonists or agonist from cytotoxic substances, the assay is multiplexed with cell viability assay.
Tox21 Assay Protocol Summary:
The PGC/ERR cells were dispensed at 2,000 cells/5 ul/well in 1536-well white plates using a Multidrop dispenser. After the assay plates were incubated at a 37 C/5% CO2 incubator for 6 hours, 23 nL of compounds dissolved in DMSO, positive and negative controls or DMSO only was transferred to the assay plate by a pin tool. The plates were incubated at 37 C for 17.5 hours. 1 ul/well of CellTiter-Fluor reagent was added into the assay plates using a Flying Reagent Dispenser. After 30-minute incubation at 37 C/5% CO2, the fluorescence intensity in the plates was measured using a ViewLux plate reader.
% is scaled to controls: 0 for no effect and ±100 for the full control effect.

Row | SMILES | viability change, negative = cytotoxic
1 | O=C(O)CCSCCC(=O)O | 7.3%
2 | C=CCCCCCCCCC(=O)OCC | 8.25%
3 | CCCCN1C=CN(C)C1 | 1.46% [at 19 µM]
4 | CCN[C@@H]1C[C@H](N)[C@@H](OC2OC(CN)=CCC2N)[C@H](O)[C@H]1O[C@H]1OC[C@](C)(O)[C@H](NC)[C@H]1O (stereo not given in full) | -0.298% [at 0.349 µM]
5 | C1CCC2=NCCCN2CC1 | -3.63%
6 | CC(=O)c1cnccn1 | 6.31%
7 | CNC(=O)Nc1ccc(Cl)c(Cl)c1 | -6.07%
8 | Cc1ccccc1N=C(N)N=C(N)N | 13.3%
9 | CCCC[N+](C)(CCCC)CCCC | 3.71%
10 | CC(C)c1ccc2ncccc2c1 | -9.08%
11 | CCCCCCC#CC(=O)OC | 5.05%
12 | NC(N)=NCCN1CCCCCCC1 | -1.22% [at 0.349 µM]
13 | Nc1ccn([C@@H]2O[C@H](CO)[C@@H](O)[C@@H]2O)c(=O)n1 | 1.29%
14 | C=C(C)C(=O)OCC(O)CO (stereo not given) | 1.65% [at 42.5 µM]
15 | CC(=O)C1CCCCC1=O (stereo not given) | -3.01%
16 | C=CC(C)(CCC=C(C)C)OC(=O)CC (stereo not given) | 1.04%
17 | CN(C)CCN(C)CCN(C)C | -7.35%
18 | CCCCc1ccc2c(n1)[C@@H](c1ccc(OC)cc1C[C@H](C)C(=O)O)[C@H](C(=O)O)[C@H]2c1ccc2c(c1)OCO2 | 1.25%
19 | C=C[Si](OC(C)=O)(OC(C)=O)OC(C)=O | 8.84%
20 | CCCC(C)C(=O)OCC (stereo not given) | -0.934%

Row | SMILES | viability change, negative = cytotoxic
21 | O=S(=O)(O)c1cccc(S(=O)(=O)O)c1 | 4.78%
22 | CN1CCC(=C2c3ccccc3CCc3cccnc32)CC1 | 4.46% [at 42.5 µM]
23 | O=C(O)Cc1csc(-c2ccc(Cl)cc2)n1 | 4.46% [at 42.5 µM]
24 | CNCCO | 12.1%
25 | C[C@@H]1C[C@H]2[C@@H]3C[C@H](F)C4=CC(=O)C(Cl)=C[C@]4(C)[C@@]3(F)[C@@H](O)C[C@]2(C)[C@@]1(O)C(=O)CO | 5.68% [at 42.5 µM]
26 | CCO[Si](OCC)(OCC)c1ccccc1 | 9.47%
27 | CC(C)=CCC/C(C)=C/C#N | 8.57%
28 | CC(C)C1CCC(O)CC1 (stereo not given) | 4.94%
29 | FB(F)F | 3.51%
30 | Cc1nc2ccc(CN(C)c3ccc(C(=O)N[C@@H](CCC(=O)O)C(=O)O)s3)cc2c(=O)[nH]1 | -2.62% [at 42.5 µM]
31 | CN1[C@@H]2CC[C@H]1CC(OC(=O)C(O)c1ccccc1)C2 (stereo not given in full) | 4.73% [at 42.5 µM]
32 | CCCCCCCCCCCCSC | -3.6%
33 | C[C@@H]1CCC[C@H](C)N1 | 12.4% [at 42.5 µM]
34 | CC[C@H]1OC(=O)[C@H](C)[C@@H](O[C@H]2C[C@@](C)(OC)[C@@H](O)[C@H](C)O2)[C@H](C)[C@@H](O[C@@H]2O[C@H](C)C[C@H](N(C)C)[C@H]2O)[C@](C)(OC)C[C@@H](C)C(=O)[C@H](C)[C@@H](O)[C@]1(C)O | 0.473%
35 | OCCCCCO | -0.719%
36 | CCOc1ccc2nc(S(N)(=O)=O)sc2c1 | 15.5% [at 42.5 µM]
37 | Cc1ccc(C(=O)Nc2ccc(S(=O)(=O)O)c3cc(S(=O)(=O)O)cc(S(=O)(=O)O)c23)cc1NC(=O)c1cccc(NC(=O)Nc2cccc(C(=O)Nc3cc(C(=O)Nc4ccc(S(=O)(=O)O)c5cc(S(=O)(=O)O)cc(S(=O)(=O)O)c45)ccc3C)c2)c1 | -7.4% [at 42.5 µM]
38 | Cc1ncc([C@@H](CCCCCCc2ccc3c(n2)NCCC3)CC(=O)O)cn1 | -26.9%
39 | Nc1ccn([C@@H]2O[C@H](CO)[C@@H](O)C2O)c(=O)n1 (stereo not given in full) | 7.79%
40 | C[N+](C)(C)CCCCCCCCCC[N+](C)(C)C | 14.7% [at 42.5 µM]
